Pf apPOL inh – Pf-apPOL inhibitors, biochemical, fluorescence | Plasmodium falciparum apicoplast DNA polymerase (apPOL) | Recombinant Pf-apPOL, molecular beacon fluorescence, 1.5 h | inhibition, % at 10 µM | 210,000 compounds, 0.25% hits | AID 1794808, 2022
mHTT-CaM PPI inh – mutant huntingtin-calmodulin interaction inhibitors – biochemical, AlphaScreen, primary screen | AlphaScreen His-mHTT/GST-CaM binding, luminescence | AID 1671202, 2021 | inhibition, % at 15 µM | P42858 | 190,000 compounds, 3.6% hits;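 also: 0% = both proteins with DMSO and 100% = one protein alone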
* = called active by the depositor; i = inactive; . = not tested or not shown. This excerpt belongs to a sample that is enriched for hits. Rule as the data show it: active = inhibition above about 50%; inactive = the rest.

SMILES	Pf apPOL inh	mHTT-CaM PPI inh
O=C(CSc1nc2sc3c(c2c(=O)n1-c1ccccc1)CCCC3)NCc1cccs1	-6	5
Cc1ccc(C(=O)N2CCOC(CN3CCOCC3)C2)cc1 (stereo unspecified)	-4	4
Cc1ccc(NC2=C(NCCO)C(=O)c3ccccc3C2=O)cc1	0	67*
Cc1ccc(S(=O)(=O)N2CCC(c3noc(-c4cccc(C)c4)n3)CC2)cc1	-4	-4
NC(=O)NC(NC(N)=O)C(=O)O	6	.
OC[C@@H]1[C@@H](c2ccc(Cl)cc2)C(c2ccc(F)cc2)=NN1c1ccccc1	-4	72*
CCC(C)NC(=O)C1CCC(c2ccccc2)N(C(=O)c2ccccc2F)C1 (stereo unspecified)	-1	5
O=C(Nc1ccccc1)NC1(C(F)(F)F)Oc2ccccc2O1	-2	0
COc1ccc(OC)c(C=C2Oc3c(ccc4c3CN(CCN3CCOCC3)CO4)C2=O)c1	-5	54*
O=C(CCc1c[nH]c2ccccc12)N1CCC(Nc2cccnc2)C1 (stereo unspecified)	0	25
Cc1cccc(NC(c2ccc(O)cc2)c2ccc3ccc(C)nc3c2O)n1 (stereo unspecified)	-6	97*
Cc1ccc(C2=NN(C(=O)CN3CCOCC3)C(c3ccc(F)cc3)C2)cc1 (stereo unspecified)	-6	28
CS(=O)(=O)c1ccc(Br)cc1	.	-6
O=C(NNc1nc(-c2ccccc2)c2cc(Br)ccc2n1)C12CC3CC(CC(C3)C1)C2	-5	2
CCSc1ccccc1C(=O)NCCn1ncc2c(NCc3ccco3)ncnc21	49	-5
COc1ccc(/C=C2/C(=N)N3C(SC)=NSC3=NC2=O)cc1Br	-3	3
Cc1c(Cl)cccc1NC(=O)C1CCc2sc(C(=O)N(C)C)cc2C1 (stereo unspecified)	-2	-3
Cn1ccc(-c2ccccc2)n1	-4	-8
CCn1nccc1C(=O)N1CCCC(c2nc(-c3ccccc3)n[nH]2)C1 (stereo unspecified)	-3	-2
CCCN1CCN(c2ncc3c(n2)CCN(Cc2ccc(Br)cc2)C3)CC1	-4	32
CCC(=O)Nc1cccc(-c2nnc(SCC(=O)Nc3ccc(CC)cc3)n2C)c1	-1	15
O=C(c1cc2ccccc2[nH]1)N1CCC(c2noc(-c3ccccc3)n2)CC1	3	-5
O=C(Nc1ccc(S(=O)(=O)NCc2ccco2)cc1)c1ccccc1Cl	-1	0
Cn1cccc1/C=C1\CCC/C(=C\c2cccn2C)C1=O	-3	79*
O=C(c1cccnc1)N1CCC(n2nc(-c3ccsc3)ccc2=O)CC1	0	10
SMILES	Pf apPOL inh	mHTT-CaM PPI inh
O=C1C=CC(=NS(=O)(=O)c2ccc(Cl)cc2)C=C1	-6	48
Cc1cccc(-n2cnc3cc(C(=O)NC4CCCC4)ccc32)c1	4	10
COc1cccc(C(=O)N2CCC(c3noc(-c4cccc(OC)c4)n3)CC2)c1	-2	6
O=C(/C=C/c1ccccc1)Nc1c2c(nn1-c1ccc(Cl)cc1)CSC2	-9	56*
CC(=O)N1CCC2(CC1)N=C(c1ccccc1O)CC(c1ccc(C)cc1C)N2 (stereo unspecified)	-5	58*
COc1cc(C=C2SC(=S)N(C(CC(C)C)C(=O)O)C2=O)cc(OC)c1OC (stereo unspecified)	-43	29
O=C1CSC(c2ccc([N+](=O)[O-])cc2)N1c1ccc(Br)cn1 (stereo unspecified)	-7	20
Cc1ccc(C(=O)N2CCc3c(c(-c4nc(-c5ccccc5)no4)nn3C)C2)c(C)c1	-2	8
CC1=CC(=O)C=C(C)C1=NOC(=O)/C=C/c1ccccc1	0	100*
COCCN=C1Nc2ccccc2NC12CCCN(C(=O)Nc1cc(F)cc(F)c1)C2 (stereo unspecified)	-2	100*
CCC(C)c1ccc(OCCCCN2CCN(C)CC2)cc1 (stereo unspecified)	-1	54*
O=[N+]([O-])c1ccc(N2CCN(Cc3cccs3)CC2)cc1	-8	14
O=C(CSc1nnc(-c2ccco2)c(-c2ccco2)n1)N1CCc2ccccc2C1	1	93*
COc1ccc(C2CC(c3cccc(Br)c3)Nc3ncnn32)c(OC)c1OC (stereo unspecified)	-4	60*
OC(COCC1CC2CCC1C2)CN1CCN(C(c2ccccc2)c2ccccc2)CC1 (stereo unspecified)	2	62*
O=C(O)CN1C(=O)C(=Cc2ccc(-c3cccc4c3C(=O)c3ccccc3C4=O)o2)SC1=S	95*	39
O=C1OCCN1C(=O)[C@H]1[C@H](c2ccccc2)C(c2cccc(Cl)c2)=NN1c1ccc(Br)cc1	3	-76
CNC(=O)N1CCCC(c2cccc(C(=O)N3CCN(c4cccc(Cl)c4)CC3)c2)C1 (stereo unspecified)	-7	98*
O=C1C(Nc2ccc(O)cc2)=CC(=NS(=O)(=O)c2cccs2)c2ccccc21	2	94*
NC(=S)C12CC3CC(CC(C3)C1)C2	.	-2
N/C(=N\O)c1cn(CCOc2ccccc2Cl)c2ccccc12	-8	i
CC(C)N1Cc2cc(C(=O)NCc3cccc(Cl)c3)sc2C1	-5	1
O=C(Nc1ccc(-c2nc3ccccc3s2)cc1)c1ccccc1F	2	5
CC1(C)CC(=O)C2=C(C1)NC1=C(C(=O)c3ccccc31)C2c1ccc([N+](=O)[O-])o1 (stereo unspecified)	-3	55*
N#C/C(=C\c1ccc2c(c1)OCO2)c1[nH]nc(N)c1C#N	-3	20
SMILES	Pf apPOL inh	mHTT-CaM PPI inh
Cc1noc(C2CN(CC(=O)NC3CC3)C2)n1	-6	-14
O=C(O)CCCC(=O)N1N=C(c2ccc(Br)cc2)CC1c1ccco1 (stereo unspecified)	-2	22
O=C(NCc1ccncc1)c1cccc(N2CCNC(c3ccccc3)C2)n1 (stereo unspecified)	-13	1
Cc1ccc(OCCSc2ncnc3nc[nH]c23)c(C(C)C)c1	3	8
c1ccc(Nc2nc(-c3cccnc3)cs2)nc1	-5	12
CCC(C)c1ccc(NC(=O)C2C3C=CC(C3)C2C(=O)O)cc1 (stereo unspecified)	-4	-6
Cc1cc(-n2nc(C)cc2C)nc(-c2ccccc2O)n1	-36	-5
Nc1c(C(=O)NCCN2CCCC2)nnn1-c1cccc(C(F)(F)F)c1	-2	1
Cc1ccccc1NS(=O)(=O)c1ccc(-c2ccccc2)cc1	-14	80*
O=C(c1cccs1)N1CCC(Oc2cc(N3CCCC3)ncn2)C1 (stereo unspecified)	0	-2
Cc1nnc(SCC(=O)Nc2ccccc2C(F)(F)F)[nH]c1=O	-9	-17
CC(CN1CCCC1CO)c1ccccc1 (stereo unspecified)	-3	-4
Cc1ccc(C)c(NC(=O)N2CCc3[nH]cnc3C2c2ccncc2)c1 (stereo unspecified)	2	-10
Nc1ccc2c(c1)C1C=CCC1C(c1ccc([N+](=O)[O-])cc1)N2 (stereo unspecified)	-3	98*
O=C(Nc1nnc(Cc2ccccc2)o1)c1cnccn1	-11	34
Cc1cccc(-c2noc(-c3ccc([N+](=O)[O-])cc3)n2)c1	7	0
O=c1cc(-c2ccccc2[N+](=O)[O-])oc2ccccc12	-10	5
COc1ccc(CNc2cccc(F)c2)cc1Br	-9	-65
COCCn1cc2c3c(cccc31)CN(C(=O)c1ccccc1Cl)CC2	1	27
Cc1nc2c(C(=O)NC3CC3)cnn2c(C)c1Cc1ccc(F)cc1	-5	64*
O=C(Nc1c2c(nn1-c1cccc(Cl)c1)CS(=O)C2)c1ccc(Br)cc1 (stereo unspecified)	-1	12

High-throughput results (PubChem)
